From PubChem BioAssay come the findings set out here.

Structures are written as SMILES. Activity calls are given as the source filed them. Unless noted, how the calls were made is not given here.

Assay [1] concerns Wnt5a (protein binding on small-molecule microarray). Put plainly: small molecules binding Wnt5a protein – biophysical, small-molecule microarray, 635/667 nm fluorescence, primary screen (AID 1142).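 Further: fluorescence read at 667 nm with signal to noise per printed feature.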 The settings on record: 635 nm fluorescence, higher = more signal.
The nature of assay [2]: ATP-based viability of Huh7 replicon cells – cell-based, CellTiter-Glo luminescence, basal, 48 h, cytotoxicity control for HCV replication inhibitor project, primary screen (AID 1143).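 Further: Huh7 hepatoma cells carrying a hepatitis C replication reporter with no stimulus; test concentration not given here.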 Particulars: higher = more signal, called active from +8 up or from −8 down.
Assay [3] can be described thus: Pseudomonas biofilm growth suppression – PAO1 strain, BacTiter-Glo luminescence, LB-PBS, primary screen (AID 1144). Particulars: P. aeruginosa PAO1 biofilm, 12 h, higher = more signal.
The nature of assay [4]: basal CRE-LacZ reporter activity in PC12 – cell-based, unstimulated, primary screen (AID 1145). The settings on record: no forskolin, luminescence, 4.5 h, higher = more signal, called active from +8 up or from −8 down.
Assay [5] is described as follows: forskolin-driven CRE-LacZ activity in PC12 – cell-based, CRE-LacZ reporter, forskolin-stimulated, primary screen (AID 1146).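 Further: PC12 cells with 6xCRE LacZ reporter stimulated by forskolin 10 µM; beta-galactosidase reporter signal reflecting CREB driven transcription.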 Particulars: luminescence, 4.5 h, higher = more signal, called active from +8 up or from −8 down.
Assay [6] has as its target Streptavidin (Streptomyces avidinii) (UniProt P22629). Put plainly: compounds binding control protein streptavidin – biophysical, small-molecule microarray, 635/667 nm fluorescence, artefact control for SMM compound annotation, primary screen (AID 1147).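 Further: signal reflects streptavidin binding to arrayed compounds as a control protein.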 The settings on record: higher = more signal.
A short description of assay [7]: probe aInhba binding on compound microarray – biochemical, small-molecule microarray, 635/667 nm fluorescence, primary screen (AID 1148).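 Further: score merges 667nm spot fluorescence with signal-to-noise for antibody binding to printed compounds.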 Particulars: higher = more signal.
Assay [8] addresses Torsin-1A (Homo sapiens) (UniProt O14656). As to the kind of experiment: TOR1A wild-type binding on microarray – cell lysate, small-molecule microarray, lysate, 635/667 nm, primary screen (AID 1149). Particulars: COS7 hTOR1A-WT lysate, 635 nm fluorescence, higher = more signal.
The target is the same in assay [9]. Put plainly: torsin A mutant lysate binding on microarrays – cell lysate, small-molecule microarray, COS7 lysate, 635/667 nm fluorescence, primary screen (AID 1150).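 Further: score pools 667 nm emission and signal to noise measuring lysate protein binding.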 Particulars: COS7 hTOR1A mutant lysate, 635 nm fluorescence, higher = more signal.
Assay [10] concerns Sonic hedgehog protein (Shh). Put plainly: Sonic hedgehog microarray binding compounds – biochemical, small-molecule microarray, 635/667 nm fluorescence, primary screen (AID 1151).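 Further: Shh protein binding to compounds spotted on small-molecule microarray slides; score combines spot fluorescence intensity with signal-to-noise across triplicate slides.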 The settings on record: 635 nm fluorescence, higher = more signal.
Assay [11] in a line: optical density shifts of acrAB sulA E. coli – strain DRC41, OD650, 48 h, E. coli filamentation inducer project, primary screen (AID 1152).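 Further: E. coli MC1000 strain DRC41 lacking acrAB efflux pump and sulA.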 Particulars: higher = more signal, called active from +8 up or from −8 down.
The nature of assay [12]: probe aLefty1 binding on compound microarray – biochemical, small-molecule microarray, 635/667 nm fluorescence, primary screen (AID 1153).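 Further: score merges spot fluorescence with signal-to-noise ratio from the scanned slide images.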 The settings on record: higher = more signal.
A short description of assay [13]: plasmodial surface anion channel blockers, osmotic lysis – cell-based, P. falciparum Indochina, OD700, 1 h, primary screen (AID 1154). The settings on record: P. falciparum Indochina infected RBC osmotic lysis, higher = more signal, called active from +8 up or from −8 down.
Assay [14] can be described thus: plasmodial surface anion channel blockers, osmotic lysis – cell-based, P. falciparum Indochina, OD700, 2 h, primary screen (AID 1155).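 Further: lysis reports solute entry through the parasite surface anion channel PSAC.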 The settings on record: P. falciparum Indochina infected erythrocytes, higher = more signal, called active from +8 up or from −8 down.
Assay [15] in a line: changes in parasitized red cell lysis, either direction – P. falciparum Indochina, OD700, 3 h, PSAC antagonist project, primary screen (AID 1156). Particulars: P. falciparum-infected erythrocytes, osmotic lysis, higher = more signal, called active from +8 up or from −8 down.
The nature of assay [16]: plasmodial surface anion channel blockers, osmotic lysis – cell-based, P. falciparum Indochina, OD700, 18 h, primary screen (AID 1157). Particulars: P. falciparum Indochina infected erythrocytes, osmotic lysis OD700, 18 h; higher = more signal, called active from +8 up or from −8 down.
The nature of assay [17]: S6 kinase pathway phospho-S6 level changes – cell-based, A549, cytoblot, luminescence, serum-stimulated, primary screen (AID 1158).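 Further: serum-stimulated A549 lung adenocarcinoma cells; signal is phosphorylated S6 detected by cytoblot immunostaining with HRP secondary.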 The settings on record: 5 h, higher = more signal.
The target of assay [18] is NADPH oxidase 2 (Homo sapiens) (UniProt P04839). Put plainly: compounds shifting NOX2 Amplex Red fluorescence – cell-based, HEK293-NOX2, PMA-stimulated, NOX inhibitor project, primary screen (AID 1159). Further: test concentration not given here. Particulars: 45 min, higher = more signal, called active from +8 up or from −8 down.
The target in assay [19] is NADPH oxidase 4 (Homo sapiens) (UniProt Q9NPH5). Put plainly: compounds shifting NOX4 Amplex Red fluorescence – cell-based, HEK293-NOX4, tetracycline-induced, NOX inhibitor project, primary screen (AID 1160). The settings on record: HEK293-NOX4, Amplex Red H2O2 fluorescence, 45 min; higher = more signal, called active from +8 up or from −8 down.
Assay [20] deals with NADPH oxidase 5 (Homo sapiens) (UniProt Q96PH1). As to the kind of experiment: compounds shifting NOX5 Amplex Red fluorescence – cell-based, HEK293-NOX5, NOX inhibitor project, primary screen (AID 1161). The settings on record: HEK293-NOX5, ionomycin, 45 min, higher = more signal.
Sequence of NADPH oxidase 5 (Homo sapiens) (Q96PH1 whole entry, looked up): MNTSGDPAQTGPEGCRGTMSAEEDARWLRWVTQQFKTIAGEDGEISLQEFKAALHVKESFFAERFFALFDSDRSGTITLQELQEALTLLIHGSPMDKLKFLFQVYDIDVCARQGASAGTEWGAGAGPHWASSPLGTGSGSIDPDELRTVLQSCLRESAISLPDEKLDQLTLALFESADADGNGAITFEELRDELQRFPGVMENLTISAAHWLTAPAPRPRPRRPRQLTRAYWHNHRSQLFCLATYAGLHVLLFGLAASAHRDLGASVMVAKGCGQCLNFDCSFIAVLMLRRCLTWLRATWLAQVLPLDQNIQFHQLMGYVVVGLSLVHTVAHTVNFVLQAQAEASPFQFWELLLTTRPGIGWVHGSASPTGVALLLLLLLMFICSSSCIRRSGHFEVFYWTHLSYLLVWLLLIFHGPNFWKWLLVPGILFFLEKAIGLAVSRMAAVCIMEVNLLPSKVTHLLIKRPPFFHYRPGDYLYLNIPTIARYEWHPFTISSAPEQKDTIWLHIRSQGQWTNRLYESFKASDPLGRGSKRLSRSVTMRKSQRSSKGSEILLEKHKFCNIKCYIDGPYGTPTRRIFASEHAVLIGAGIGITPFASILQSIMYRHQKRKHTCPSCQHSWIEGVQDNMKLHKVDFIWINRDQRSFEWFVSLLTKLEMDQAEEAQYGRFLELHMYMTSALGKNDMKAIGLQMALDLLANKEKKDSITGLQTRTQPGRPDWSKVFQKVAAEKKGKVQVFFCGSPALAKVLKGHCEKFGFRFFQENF

Sequence of NADPH oxidase 4 (Homo sapiens) (Q9NPH5 whole entry, looked up): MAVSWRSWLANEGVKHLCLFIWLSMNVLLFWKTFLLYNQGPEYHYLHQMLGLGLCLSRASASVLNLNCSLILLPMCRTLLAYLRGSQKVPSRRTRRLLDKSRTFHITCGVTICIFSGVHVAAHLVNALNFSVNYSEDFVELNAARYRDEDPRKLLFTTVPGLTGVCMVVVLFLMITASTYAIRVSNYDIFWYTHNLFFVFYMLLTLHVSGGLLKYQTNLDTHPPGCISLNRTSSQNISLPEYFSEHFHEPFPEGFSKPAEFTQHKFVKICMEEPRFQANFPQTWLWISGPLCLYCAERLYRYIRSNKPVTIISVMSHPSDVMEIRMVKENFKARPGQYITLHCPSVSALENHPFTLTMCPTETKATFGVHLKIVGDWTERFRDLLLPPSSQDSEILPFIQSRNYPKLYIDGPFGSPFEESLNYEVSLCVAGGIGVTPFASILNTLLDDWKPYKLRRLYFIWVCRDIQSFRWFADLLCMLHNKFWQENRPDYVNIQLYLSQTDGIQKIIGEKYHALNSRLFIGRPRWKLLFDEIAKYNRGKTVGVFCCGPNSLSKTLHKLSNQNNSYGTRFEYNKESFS
Sequence of Torsin-1A (Homo sapiens) (O14656 whole entry, looked up): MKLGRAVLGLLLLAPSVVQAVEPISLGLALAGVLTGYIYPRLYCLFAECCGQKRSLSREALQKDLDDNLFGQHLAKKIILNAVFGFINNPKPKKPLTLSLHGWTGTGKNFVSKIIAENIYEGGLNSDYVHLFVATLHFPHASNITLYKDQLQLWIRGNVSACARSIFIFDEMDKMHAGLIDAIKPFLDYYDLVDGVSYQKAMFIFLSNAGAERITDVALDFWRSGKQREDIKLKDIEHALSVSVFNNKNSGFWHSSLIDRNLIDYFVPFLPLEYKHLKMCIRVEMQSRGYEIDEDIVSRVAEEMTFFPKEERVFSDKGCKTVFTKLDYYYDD
Sequence of NADPH oxidase 2 (Homo sapiens) (P04839 whole entry, looked up): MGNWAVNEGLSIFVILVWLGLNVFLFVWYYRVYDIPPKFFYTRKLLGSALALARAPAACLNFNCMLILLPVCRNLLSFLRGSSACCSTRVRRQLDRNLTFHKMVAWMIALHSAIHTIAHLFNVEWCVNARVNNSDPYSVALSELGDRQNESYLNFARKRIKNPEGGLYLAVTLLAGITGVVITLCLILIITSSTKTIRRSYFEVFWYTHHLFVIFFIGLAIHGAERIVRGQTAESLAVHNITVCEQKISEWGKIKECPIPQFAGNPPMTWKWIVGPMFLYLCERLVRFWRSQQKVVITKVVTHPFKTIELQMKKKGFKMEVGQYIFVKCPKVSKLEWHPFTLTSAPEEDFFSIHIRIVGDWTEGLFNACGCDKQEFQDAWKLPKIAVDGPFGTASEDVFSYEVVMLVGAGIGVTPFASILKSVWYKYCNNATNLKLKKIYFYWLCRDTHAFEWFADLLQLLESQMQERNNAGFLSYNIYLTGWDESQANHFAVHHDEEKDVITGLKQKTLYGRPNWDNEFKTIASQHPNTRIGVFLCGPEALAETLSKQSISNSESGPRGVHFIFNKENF
Sequence of Streptavidin (Streptomyces avidinii) (P22629 whole entry, looked up): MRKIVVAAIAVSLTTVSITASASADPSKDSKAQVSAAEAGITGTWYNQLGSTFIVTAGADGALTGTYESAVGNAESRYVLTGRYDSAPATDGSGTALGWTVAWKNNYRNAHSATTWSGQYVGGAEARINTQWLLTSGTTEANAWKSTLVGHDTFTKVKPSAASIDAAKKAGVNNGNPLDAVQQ

Turning to `CO[C@@H](C1CCCCC1)[C@@H](C)[C@H](OCc1cccc(Br)c1)[C@@H](C)CO`, the composite z-score in [1] was -0.098; in assay [6], -0.0731; in assay [7] it was 0.0442; with Torsin-1A (Homo sapiens) [8], -0.0604; with Torsin-1A (Homo sapiens) [9] it was 0.467; in [10] it was 0.458. In assay [12], the composite z-score is -0.401. For the same molecule, the z-score was -2.1 (inactive) in assay [2]; 0.115 (inactive) in [3]; 2.93 (inactive) in assay [4]; 0.432 (inactive) in [5]; -0.409 (inactive) in assay [11]; 2.08 (inactive) in assay [13]. The z-score in [14] was 1.29 (inactive); in assay [15], -1.8 (inactive); in assay [16], 0.957 (inactive); in assay [17], -0.337; in [18] it was -0.787 (inactive); in assay [19] it was 0.0443 (inactive). For the same molecule, the z-score in [20] was -2.45.
Take `CCOC(=O)[C@H](Cc1ccccc1)NC(=O)CCC1CC(OC(=O)NCCc2ccc(F)cc2)CC2(CCCC(COC(=O)NCc3cccc(C(F)(F)F)c3)O2)O1` (stereo not given in full): the composite z-score in assay [1] was 0.011; in assay [6], 0.899; in [7], -0.101; with Torsin-1A (Homo sapiens) [8] it was 0.386; with Torsin-1A (Homo sapiens) [9], 0.376; in assay [10] it was 1.48. The molecule further returned a composite z-score in assay [12] of 0.0834. Moreover, the z-score in [2] is -2.08 (inactive); in [3] it was 0.885 (inactive); in assay [4] it was -0.162 (inactive); in [5] it was -0.605 (inactive); in assay [11], 0.048 (inactive); in assay [13], -1.14 (inactive). Besides, the z-score in assay [14] was 0.277 (inactive); in [15] it was -0.017 (inactive); in [16], 0.344 (inactive); in assay [17], -0.354; in [18] it was 0.575 (inactive); in assay [19], 0.488 (inactive). For the same molecule, the z-score in [20] came out at 0.837.
On to `COc1ccc(O[C@H]2C=C[C@@H](c3ccccc3)O[C@@H]2CON=C2c3cc(OC)ccc3O[C@H](c3cccc(OC)c3)[C@H]2O)cc1`, for which the composite z-score in assay [1] is 0.288; in assay [6] it was 0.414; in [7] it was -0.224; with Torsin-1A (Homo sapiens) [8], 0.0513; in the assay with Torsin-1A (Homo sapiens) [9], 0.37; in assay [10], 0.105. The composite z-score in assay [12] is -0.237. For the same molecule, the z-score is -0.0115 (inactive) in assay [2]; -0.0389 (inactive) in [3]; 0.913 (inactive) in assay [4]; 0.411 (inactive) in [5]; -1.41 (inactive) in assay [11]; 4.7 (inactive) in assay [13]. Also, the z-score in assay [14] was 1.12 (inactive); in assay [15], -0.392 (inactive); in assay [16], 0.442 (inactive); in assay [17], -1.1; in assay [18], -0.0682 (inactive); in [19], 0.264 (inactive). Moreover, in assay [20], the z-score is 0.562.
Regarding `CCCNC(=O)OC[C@H]1O[C@H](CCON=C2c3cc(OC)ccc3O[C@H](c3cccc(OC)c3)[C@H]2O)C=C[C@@H]1Oc1ccc(OC)cc1`, the composite z-score was 0.298 in assay [1]; 0.474 in assay [6]; -0.0011 in assay [7]; 0.442 in the assay with Torsin-1A (Homo sapiens) [8]; 0.818 in the assay with Torsin-1A (Homo sapiens) [9]; 0.436 in assay [10]. The molecule also had a composite z-score in [12] of -0.0637. The z-score in [2] is -0.69 (inactive); in [3], 0.298 (inactive); in [4], 4.37 (inactive); in assay [5], 0.469 (inactive); in assay [11], 0.447 (inactive); in assay [13], 3.13 (inactive). Moreover, the z-score is 0.855 (inactive) in assay [14]; 0.431 (inactive) in assay [15]; 0.563 (inactive) in assay [16]; -0.641 in assay [17]; 0.461 (inactive) in assay [18]; 0.455 (inactive) in assay [19]. The z-score in assay [20] was -0.473.
